Drawing on ChEMBL document CHEMBL1961873, “Compounds: GSK PKIS; Assays: Nanosyn kinase panel” (2012), this text covers inhibition for two molecules.

Assay [1] deals with Protein kinase C gamma type (Homo sapiens) (UniProt P05129). The settings on record: at 1 µM.
In assay [2] the target is T1, Protein kinase C iota type (Homo sapiens) (UniProt P41743).
T1 sequence (whole entry): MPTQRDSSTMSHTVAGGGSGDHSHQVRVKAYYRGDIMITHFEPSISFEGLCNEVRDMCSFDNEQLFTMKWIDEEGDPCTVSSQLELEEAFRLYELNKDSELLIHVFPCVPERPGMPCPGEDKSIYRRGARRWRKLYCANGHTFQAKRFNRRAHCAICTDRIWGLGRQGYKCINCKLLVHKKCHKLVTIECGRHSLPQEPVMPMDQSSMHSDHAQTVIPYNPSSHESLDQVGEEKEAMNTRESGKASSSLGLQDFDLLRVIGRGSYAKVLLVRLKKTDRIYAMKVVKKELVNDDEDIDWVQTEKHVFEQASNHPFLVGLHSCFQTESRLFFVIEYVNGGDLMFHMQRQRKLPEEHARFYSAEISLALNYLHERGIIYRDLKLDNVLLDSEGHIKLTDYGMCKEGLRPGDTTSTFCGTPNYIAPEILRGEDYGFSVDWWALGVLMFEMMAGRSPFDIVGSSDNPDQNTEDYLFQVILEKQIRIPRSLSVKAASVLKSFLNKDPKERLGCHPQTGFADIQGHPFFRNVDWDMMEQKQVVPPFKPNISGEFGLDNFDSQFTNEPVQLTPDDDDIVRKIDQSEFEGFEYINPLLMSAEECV
The settings on record: at 0.1 µM.

Assay [3] deals with T1, Protein kinase C iota type (Homo sapiens). The settings on record: at 1 µM.
Assay [4] concerns the target Protein kinase C theta type (Homo sapiens) (UniProt Q04759). Particulars: at 0.1 µM.
The target is the same in assay [5]. Particulars: at 1 µM.
Assay [6] has as its target Protein kinase C beta type (Homo sapiens) (UniProt P05771). Particulars: at 0.1 µM.
The target is the same in assay [7]. Particulars: at 1 µM.
The target of assay [8] is T2, Serine/threonine-protein kinase D1 (Homo sapiens) (UniProt Q15139).
T2 sequence (whole entry): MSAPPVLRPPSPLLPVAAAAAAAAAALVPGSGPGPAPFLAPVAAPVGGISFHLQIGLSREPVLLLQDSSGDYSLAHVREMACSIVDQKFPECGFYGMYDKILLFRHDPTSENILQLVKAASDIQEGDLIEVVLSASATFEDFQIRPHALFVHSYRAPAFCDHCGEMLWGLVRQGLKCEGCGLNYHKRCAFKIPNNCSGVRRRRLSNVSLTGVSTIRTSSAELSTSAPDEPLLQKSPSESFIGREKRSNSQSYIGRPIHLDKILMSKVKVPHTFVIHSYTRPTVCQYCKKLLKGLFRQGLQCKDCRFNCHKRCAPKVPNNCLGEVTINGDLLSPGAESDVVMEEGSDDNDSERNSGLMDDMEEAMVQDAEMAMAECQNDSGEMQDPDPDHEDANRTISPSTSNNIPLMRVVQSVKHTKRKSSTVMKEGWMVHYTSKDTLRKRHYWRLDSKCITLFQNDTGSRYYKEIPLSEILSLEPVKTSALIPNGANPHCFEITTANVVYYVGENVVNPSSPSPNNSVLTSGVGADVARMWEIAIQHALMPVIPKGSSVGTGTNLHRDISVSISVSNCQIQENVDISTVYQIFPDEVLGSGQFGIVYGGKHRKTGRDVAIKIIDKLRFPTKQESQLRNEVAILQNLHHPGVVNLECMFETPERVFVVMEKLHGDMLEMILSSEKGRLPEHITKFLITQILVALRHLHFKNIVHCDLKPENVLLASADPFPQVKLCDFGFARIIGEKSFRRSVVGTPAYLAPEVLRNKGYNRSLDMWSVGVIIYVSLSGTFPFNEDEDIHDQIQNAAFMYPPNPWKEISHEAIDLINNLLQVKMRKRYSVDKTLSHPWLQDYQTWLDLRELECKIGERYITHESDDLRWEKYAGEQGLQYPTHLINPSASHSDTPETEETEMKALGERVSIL
Particulars: at 0.1 µM.

Assay [9] deals with T2, Serine/threonine-protein kinase D1 (Homo sapiens). The settings on record: at 1 µM.
Assay [10] deals with T3, Serine/threonine-protein kinase D2 (Homo sapiens) (UniProt Q9BZL6).
T3 sequence (whole entry): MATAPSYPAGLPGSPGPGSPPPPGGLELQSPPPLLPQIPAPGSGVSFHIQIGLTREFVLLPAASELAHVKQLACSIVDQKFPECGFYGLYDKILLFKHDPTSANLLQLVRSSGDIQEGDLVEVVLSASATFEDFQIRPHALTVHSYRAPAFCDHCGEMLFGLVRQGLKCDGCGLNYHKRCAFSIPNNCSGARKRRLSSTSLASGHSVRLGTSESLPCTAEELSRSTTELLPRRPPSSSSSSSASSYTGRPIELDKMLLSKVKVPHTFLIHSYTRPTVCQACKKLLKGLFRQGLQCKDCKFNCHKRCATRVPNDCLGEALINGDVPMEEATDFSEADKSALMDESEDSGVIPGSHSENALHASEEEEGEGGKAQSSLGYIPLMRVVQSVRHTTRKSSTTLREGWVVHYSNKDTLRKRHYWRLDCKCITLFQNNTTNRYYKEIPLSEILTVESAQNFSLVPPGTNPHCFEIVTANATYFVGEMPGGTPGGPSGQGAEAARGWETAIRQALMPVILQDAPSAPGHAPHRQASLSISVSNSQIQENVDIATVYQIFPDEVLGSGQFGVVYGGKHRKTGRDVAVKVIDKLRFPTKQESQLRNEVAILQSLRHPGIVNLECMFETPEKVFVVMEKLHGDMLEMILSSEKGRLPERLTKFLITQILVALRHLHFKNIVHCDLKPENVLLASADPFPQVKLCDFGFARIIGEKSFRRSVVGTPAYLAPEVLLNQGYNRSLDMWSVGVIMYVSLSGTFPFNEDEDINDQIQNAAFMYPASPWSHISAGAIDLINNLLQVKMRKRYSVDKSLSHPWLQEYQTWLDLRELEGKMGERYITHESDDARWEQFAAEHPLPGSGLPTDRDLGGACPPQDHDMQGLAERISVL
The settings on record: at 0.1 µM.

In assay [11] the target is T3, Serine/threonine-protein kinase D2 (Homo sapiens). Particulars: at 1 µM.
Assay [12] deals with T4, Serine/threonine-protein kinase D3 (Homo sapiens) (UniProt O94806).
T4 sequence (whole entry): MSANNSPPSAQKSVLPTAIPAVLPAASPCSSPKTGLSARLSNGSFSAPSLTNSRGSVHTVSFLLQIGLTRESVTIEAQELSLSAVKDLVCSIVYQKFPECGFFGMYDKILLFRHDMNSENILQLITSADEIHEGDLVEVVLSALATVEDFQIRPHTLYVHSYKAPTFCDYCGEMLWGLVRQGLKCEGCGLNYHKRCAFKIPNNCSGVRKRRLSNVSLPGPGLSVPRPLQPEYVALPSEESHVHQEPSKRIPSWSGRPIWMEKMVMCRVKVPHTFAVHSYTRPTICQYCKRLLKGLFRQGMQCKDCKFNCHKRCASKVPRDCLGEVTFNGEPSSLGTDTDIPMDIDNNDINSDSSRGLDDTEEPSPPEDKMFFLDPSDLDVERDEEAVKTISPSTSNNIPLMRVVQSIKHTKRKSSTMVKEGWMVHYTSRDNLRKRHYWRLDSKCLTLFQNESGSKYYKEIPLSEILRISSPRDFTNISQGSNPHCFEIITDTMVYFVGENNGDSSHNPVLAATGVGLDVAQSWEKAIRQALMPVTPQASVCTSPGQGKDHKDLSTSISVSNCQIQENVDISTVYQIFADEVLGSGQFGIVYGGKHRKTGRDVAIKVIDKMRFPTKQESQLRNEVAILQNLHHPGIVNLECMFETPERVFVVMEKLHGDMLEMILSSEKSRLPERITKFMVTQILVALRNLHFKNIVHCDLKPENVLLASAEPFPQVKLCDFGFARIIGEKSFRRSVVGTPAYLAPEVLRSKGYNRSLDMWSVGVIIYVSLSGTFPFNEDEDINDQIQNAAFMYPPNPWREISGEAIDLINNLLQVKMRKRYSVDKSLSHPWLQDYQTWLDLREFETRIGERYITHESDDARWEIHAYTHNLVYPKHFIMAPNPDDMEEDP
The settings on record: at 0.1 µM.

Assay [13] deals with T4, Serine/threonine-protein kinase D3 (Homo sapiens). Particulars: at 1 µM.
Assay [14] concerns the target T5, cGMP-dependent protein kinase 1 (Homo sapiens) (UniProt Q13976).
T5 sequence (whole entry): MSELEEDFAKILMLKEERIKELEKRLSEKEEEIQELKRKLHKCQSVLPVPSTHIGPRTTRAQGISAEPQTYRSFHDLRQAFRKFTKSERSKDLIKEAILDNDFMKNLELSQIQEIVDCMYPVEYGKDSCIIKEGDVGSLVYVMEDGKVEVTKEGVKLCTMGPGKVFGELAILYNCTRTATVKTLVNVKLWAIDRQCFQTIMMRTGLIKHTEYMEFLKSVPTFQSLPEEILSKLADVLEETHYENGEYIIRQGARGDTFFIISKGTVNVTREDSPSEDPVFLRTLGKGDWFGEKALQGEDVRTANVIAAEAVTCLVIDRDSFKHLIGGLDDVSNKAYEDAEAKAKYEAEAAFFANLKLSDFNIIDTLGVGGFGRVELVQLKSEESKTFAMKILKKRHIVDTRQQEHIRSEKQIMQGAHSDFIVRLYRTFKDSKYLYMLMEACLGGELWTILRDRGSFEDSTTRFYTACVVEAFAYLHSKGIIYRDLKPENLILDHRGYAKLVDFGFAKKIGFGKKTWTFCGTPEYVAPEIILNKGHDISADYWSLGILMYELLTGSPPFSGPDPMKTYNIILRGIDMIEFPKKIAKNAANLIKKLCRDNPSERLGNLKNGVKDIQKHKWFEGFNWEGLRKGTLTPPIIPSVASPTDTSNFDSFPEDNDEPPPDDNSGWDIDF
Particulars: at 0.1 µM.

The target in assay [15] is T5, cGMP-dependent protein kinase 1 (Homo sapiens). The settings on record: at 1 µM.
Assay [16] concerns the target T6, cGMP-dependent protein kinase 2 (Homo sapiens) (UniProt Q13237).
T6 sequence (whole entry): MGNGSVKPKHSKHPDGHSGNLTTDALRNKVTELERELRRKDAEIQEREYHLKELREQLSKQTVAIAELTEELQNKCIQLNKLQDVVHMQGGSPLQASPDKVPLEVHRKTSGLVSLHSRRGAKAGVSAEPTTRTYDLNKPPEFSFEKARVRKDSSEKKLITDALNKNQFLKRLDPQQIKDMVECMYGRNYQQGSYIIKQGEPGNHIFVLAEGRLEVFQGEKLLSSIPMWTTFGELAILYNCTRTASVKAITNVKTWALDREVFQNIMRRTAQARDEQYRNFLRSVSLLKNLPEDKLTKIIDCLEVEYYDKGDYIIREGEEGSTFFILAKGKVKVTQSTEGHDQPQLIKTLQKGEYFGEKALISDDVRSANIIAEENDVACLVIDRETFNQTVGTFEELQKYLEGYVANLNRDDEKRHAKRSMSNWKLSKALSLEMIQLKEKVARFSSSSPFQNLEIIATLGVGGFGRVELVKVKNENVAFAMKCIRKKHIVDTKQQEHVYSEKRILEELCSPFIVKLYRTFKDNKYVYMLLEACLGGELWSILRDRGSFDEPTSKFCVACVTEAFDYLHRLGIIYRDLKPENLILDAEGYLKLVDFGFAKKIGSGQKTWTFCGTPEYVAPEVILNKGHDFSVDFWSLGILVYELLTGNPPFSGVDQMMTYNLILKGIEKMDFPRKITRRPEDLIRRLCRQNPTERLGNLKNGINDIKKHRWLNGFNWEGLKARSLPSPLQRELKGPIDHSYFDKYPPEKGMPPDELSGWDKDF
The settings on record: at 0.1 µM.

Assay [17] deals with T6, cGMP-dependent protein kinase 2 (Homo sapiens). The settings on record: at 1 µM.
The target in assay [18] is T7, cAMP-dependent protein kinase catalytic subunit PRKX (Homo sapiens) (UniProt P51817).
T7 sequence (whole entry): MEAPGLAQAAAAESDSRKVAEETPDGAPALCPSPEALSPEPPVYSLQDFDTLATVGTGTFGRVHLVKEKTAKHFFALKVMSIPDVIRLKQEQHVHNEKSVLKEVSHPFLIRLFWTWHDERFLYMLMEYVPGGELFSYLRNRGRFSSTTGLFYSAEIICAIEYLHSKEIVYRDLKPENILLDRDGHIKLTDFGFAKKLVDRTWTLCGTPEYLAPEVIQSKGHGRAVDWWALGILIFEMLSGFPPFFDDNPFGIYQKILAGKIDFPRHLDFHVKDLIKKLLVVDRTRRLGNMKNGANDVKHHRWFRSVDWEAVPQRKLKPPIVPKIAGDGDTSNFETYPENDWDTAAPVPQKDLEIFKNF
The settings on record: at 0.1 µM.

Assay [19] deals with T7, cAMP-dependent protein kinase catalytic subunit PRKX (Homo sapiens). Particulars: at 1 µM.
Assay [20] concerns the target Rho-associated protein kinase 1 (Homo sapiens) (UniProt Q13464). Particulars: at 0.1 µM.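 Also: values are mean percent inhibition of ROCK1.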

Sequence of Protein kinase C beta type (Homo sapiens) (P05771 2-671 limits assumed): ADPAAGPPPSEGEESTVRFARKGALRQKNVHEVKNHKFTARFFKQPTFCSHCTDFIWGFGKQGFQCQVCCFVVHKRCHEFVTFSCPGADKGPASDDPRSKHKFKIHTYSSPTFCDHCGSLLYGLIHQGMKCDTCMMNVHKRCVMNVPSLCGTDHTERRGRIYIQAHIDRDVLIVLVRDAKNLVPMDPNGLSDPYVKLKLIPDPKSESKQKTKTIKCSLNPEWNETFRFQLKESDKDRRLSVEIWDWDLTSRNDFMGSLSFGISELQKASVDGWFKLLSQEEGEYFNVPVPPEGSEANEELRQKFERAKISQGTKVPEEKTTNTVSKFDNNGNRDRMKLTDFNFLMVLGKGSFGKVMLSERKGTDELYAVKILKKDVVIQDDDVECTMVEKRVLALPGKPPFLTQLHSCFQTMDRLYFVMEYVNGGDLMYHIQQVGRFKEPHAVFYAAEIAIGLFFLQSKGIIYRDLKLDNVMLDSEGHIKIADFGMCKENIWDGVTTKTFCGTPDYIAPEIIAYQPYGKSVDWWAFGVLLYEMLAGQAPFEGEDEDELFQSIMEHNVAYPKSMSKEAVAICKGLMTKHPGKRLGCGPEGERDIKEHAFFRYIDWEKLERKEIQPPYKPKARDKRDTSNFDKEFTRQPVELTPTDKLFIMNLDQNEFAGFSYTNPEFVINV
Sequence of Protein kinase C theta type (Homo sapiens) (Q04759 whole entry, looked up): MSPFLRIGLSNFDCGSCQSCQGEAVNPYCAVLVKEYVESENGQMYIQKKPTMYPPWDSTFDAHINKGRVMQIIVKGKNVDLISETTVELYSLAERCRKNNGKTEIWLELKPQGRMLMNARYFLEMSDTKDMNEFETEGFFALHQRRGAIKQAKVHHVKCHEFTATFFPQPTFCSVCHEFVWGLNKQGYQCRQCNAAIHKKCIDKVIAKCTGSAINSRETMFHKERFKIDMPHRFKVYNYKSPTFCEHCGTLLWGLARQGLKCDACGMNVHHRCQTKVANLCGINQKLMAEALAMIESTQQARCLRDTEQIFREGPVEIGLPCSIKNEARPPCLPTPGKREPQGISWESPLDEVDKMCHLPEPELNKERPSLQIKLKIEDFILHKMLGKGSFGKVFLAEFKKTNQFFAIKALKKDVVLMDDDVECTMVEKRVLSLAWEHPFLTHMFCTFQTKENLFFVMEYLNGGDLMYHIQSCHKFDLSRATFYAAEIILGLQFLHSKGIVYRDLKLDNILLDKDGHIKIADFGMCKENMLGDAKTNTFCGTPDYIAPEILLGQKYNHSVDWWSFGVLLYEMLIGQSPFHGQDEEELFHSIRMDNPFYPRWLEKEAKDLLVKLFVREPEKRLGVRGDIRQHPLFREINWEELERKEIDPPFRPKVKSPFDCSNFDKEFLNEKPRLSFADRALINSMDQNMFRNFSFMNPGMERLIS
Sequence of Rho-associated protein kinase 1 (Homo sapiens) (Q13464 2-1354 limits assumed): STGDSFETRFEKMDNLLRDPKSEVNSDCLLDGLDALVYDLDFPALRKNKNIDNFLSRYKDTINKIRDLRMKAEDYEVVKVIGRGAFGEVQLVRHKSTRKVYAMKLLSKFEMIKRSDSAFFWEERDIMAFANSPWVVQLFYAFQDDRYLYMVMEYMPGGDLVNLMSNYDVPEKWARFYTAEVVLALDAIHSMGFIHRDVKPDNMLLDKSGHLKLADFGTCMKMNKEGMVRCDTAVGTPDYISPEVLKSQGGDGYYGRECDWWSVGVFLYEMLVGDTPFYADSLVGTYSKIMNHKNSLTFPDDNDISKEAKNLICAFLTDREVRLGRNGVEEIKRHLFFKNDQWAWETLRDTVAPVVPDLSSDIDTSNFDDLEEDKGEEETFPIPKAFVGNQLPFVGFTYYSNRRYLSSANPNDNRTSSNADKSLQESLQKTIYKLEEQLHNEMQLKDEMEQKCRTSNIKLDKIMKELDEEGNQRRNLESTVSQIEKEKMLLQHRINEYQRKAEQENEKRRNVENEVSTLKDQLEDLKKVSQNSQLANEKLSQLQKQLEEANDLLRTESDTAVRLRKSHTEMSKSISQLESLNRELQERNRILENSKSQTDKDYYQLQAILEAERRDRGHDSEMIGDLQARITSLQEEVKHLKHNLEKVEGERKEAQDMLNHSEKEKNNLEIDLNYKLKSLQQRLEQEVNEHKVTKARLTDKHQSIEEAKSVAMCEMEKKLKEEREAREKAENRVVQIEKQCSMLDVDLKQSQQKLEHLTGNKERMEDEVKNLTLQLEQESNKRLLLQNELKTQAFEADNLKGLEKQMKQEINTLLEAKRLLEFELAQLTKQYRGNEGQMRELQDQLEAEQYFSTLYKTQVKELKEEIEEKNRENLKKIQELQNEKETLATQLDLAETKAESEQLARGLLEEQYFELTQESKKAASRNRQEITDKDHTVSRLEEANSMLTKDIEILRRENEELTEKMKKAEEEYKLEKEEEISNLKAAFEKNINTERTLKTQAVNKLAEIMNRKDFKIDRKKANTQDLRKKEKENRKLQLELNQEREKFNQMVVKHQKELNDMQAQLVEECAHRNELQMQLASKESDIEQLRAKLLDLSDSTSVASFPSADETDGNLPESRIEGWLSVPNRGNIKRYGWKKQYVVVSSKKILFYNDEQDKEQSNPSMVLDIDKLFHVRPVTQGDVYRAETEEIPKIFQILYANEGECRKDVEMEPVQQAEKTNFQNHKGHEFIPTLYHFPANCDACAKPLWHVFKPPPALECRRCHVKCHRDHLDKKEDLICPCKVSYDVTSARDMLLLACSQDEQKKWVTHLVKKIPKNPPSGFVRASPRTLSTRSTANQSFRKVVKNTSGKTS

As to `NS(=O)(=O)c1ccc(N/C=C2\C(=O)Nc3ccc4ncsc4c32)cc1`, the inhibition (as a rule, the relative decrease from the control value, in per cent) turned out to be 5.52% in [1]; 1.93% in [2]; 2.78% in assay [3]; 3.02% in [4]; 6.57% in assay [5]; 1.34% in assay [6]. In addition, the inhibition amounted to 3.28% in assay [7]; 22.4% in [8]; 67.3% in [9]; 16.3% in assay [10]; 58.2% in [11]; 13.7% in assay [12]. Also, the inhibition in assay [13] worked out at 54.2%; in [14] it was 4.89%; in assay [15], 16.7%; in assay [16], 9.85%; in [17] it was 47.9%; in assay [18], 2.57%. The inhibition in assay [19] was 6.55%; in [20], 6.26%.

As for `NC(=O)c1sc(-n2cnc3cc(C(F)(F)F)ccc32)cc1OCc1ccccc1Br`, the inhibition amounted to 2.52% in assay [1]; 0.97% in assay [2]; 0.63% in [3]; 0.18% in [4]; 0.55% in assay [5]; 0.4% in assay [6]. The inhibition in [7] is 0.57%; in assay [8] it was 1.33%; in assay [9], 1.94%; in assay [10], 1.96%; in [11], 2.17%; in [12], 1.16%. The inhibition in assay [13] is 1.32%; in [14], 0.44%; in assay [15], -0.88%; in [16], 0.81%; in [17], 1.01%; in assay [18], 0.67%. The inhibition in [19] was 1.17%; in assay [20], 0.41%.
